Laboratory results as given in PubChem BioAssay (NCATS).
Results filed as inconclusive are left out. Calls of active or inactive are those of the source. The call rests on the fitted dose curve; in most records, active means well fitted curve in the direction sought with a large enough effect; inconclusive means small, poorly fitted or top-dose-only effect, or another doubt; inactive means no such curve, though single readings can be large; an effect the other way counts as inactive or inconclusive.

What was measured:
[1] = qHTS of pediatric cancer cell lines to identify multiple opportunities for drug repurposing: Primary screen for TC32 cells (AID 1347089); further: nearly all actives have a fitted effect of over 60% in size
Outline: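 A viability screen of TC32 cells was run over 48 h, with primary MIPE doses spanning 0.78 nM–46 µM and NPC doses 0.59 nM–46 µM. ATP luminescence (CellTiter-Glo) served as the read-out.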

[2] = qHTS of pediatric cancer cell lines to identify multiple opportunities for drug repurposing: Primary screen for DAOY cells (AID 1347090); further: series mostly up to about 46 µM; nearly all actives have a fitted effect of over 55% in size
Outline: (§1)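 Cell viability, CellTiter-Glo luminescence; 500-1,000 cells/well, 8- or 11-point titration, 48 h compound exposure at 37 degrees C, 5% CO2. Controls: DMSO neutral, bortezomib 2.3 µM final as positive.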

[3] = qHTS of pediatric cancer cell lines to identify multiple opportunities for drug repurposing: Primary screen for SJ-GBM2 cells (AID 1347091)
Outline: as §1

[4] = qHTS of pediatric cancer cell lines to identify multiple opportunities for drug repurposing: Primary screen for SK-N-MC cells (AID 1347093); further: series mostly up to about 46 µM
Outline: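 Metabolically active cells were quantified by ATP-dependent luminescence (CellTiter-Glo, 15 min at room temperature) following 48 h treatment. Cells had been plated at 500-1,000 per well and settled for 5 h beforehand.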

[5] = qHTS of pediatric cancer cell lines to identify multiple opportunities for drug repurposing: Primary screen for NB-EBc1 cells (AID 1347095)
Outline: (§2)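 Cells seeded at 500-1,000 cells/well in growth media, rested 5 hours at 37 degrees C, 5% CO2, then dosed; MIPE compounds at 11-point (from 0.78 nM) and NPC at 8-point (from 0.59 nM) final concentrations. Viability by CellTiter-Glo luminescence after 48 hours.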

[6] = qHTS of pediatric cancer cell lines to identify multiple opportunities for drug repurposing: Primary screen for U-2 OS cells (AID 1347096); further: nearly all actives have a fitted effect of over 50% in size
Outline: (§3)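 Cells (500-1,000/well) rested 5 h, then received compounds for 48 h; metabolically active cells were measured by CellTiter-Glo luminescence. Final concentrations spanned up to 46 µM (MIPE, 11-point) or 0.59 nM-46 µM (NPC, 8-point) in primary screens, 11-point in follow-ups.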

[7] = qHTS of pediatric cancer cell lines to identify multiple opportunities for drug repurposing: Primary screen for Saos-2 cells (AID 1347097); further: nearly all actives have a fitted effect of over 40% in size
Outline: as §2

[8] = qHTS of pediatric cancer cell lines to identify multiple opportunities for drug repurposing: Primary screen for NB1643 cells (AID 1347099); further: nearly all actives have a fitted effect of over 50% in size
Outline: as §2

[9] = qHTS of pediatric cancer cell lines to identify multiple opportunities for drug repurposing: Primary screen for LAN-5 cells (AID 1347100)
Outline: as §3

[10] = qHTS of pediatric cancer cell lines to identify multiple opportunities for drug repurposing: Primary screen for Rh18 cells (AID 1347102); further: nearly all actives have a fitted effect of over 65% in size
Outline: as §3

[11] = qHTS of pediatric cancer cell lines to identify multiple opportunities for drug repurposing: Primary screen for OHS-50 cells (AID 1347103); further: nearly all actives have a fitted effect of over 40% in size
Outline: as §3

[12] = qHTS of pediatric cancer cell lines to identify multiple opportunities for drug repurposing: Primary screen for RD cells (AID 1347104); further: nearly all actives have a fitted effect of over 55% in size
Outline: as §2

[13] = qHTS of pediatric cancer cell lines to identify multiple opportunities for drug repurposing: Primary screen for A673 cells (AID 1347092); further: nearly all actives have a fitted effect of over 45% in size
Outline: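 Titration-based qHTS on A673 cells: MIPE compounds spanned 11 points (0.78 nM to 46 µM final), NPC compounds 8 points (0.59 nM to 46 µM final). Viability after 48 h was measured by ATP luminescence.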

[14] = qHTS of pediatric cancer cell lines to identify multiple opportunities for drug repurposing: Primary screen for BT-37 cells (AID 1347094); further: series mostly up to about 57 µM
Outline: as §2

[15] = qHTS of pediatric cancer cell lines to identify multiple opportunities for drug repurposing: Primary screen for SK-N-SH cells (AID 1347098); further: nearly all actives have a fitted effect of over 65% in size
Outline: as §3

[16] = qHTS of pediatric cancer cell lines to identify multiple opportunities for drug repurposing: Primary screen for BT-12 cells (AID 1347101); further: nearly all actives have a fitted effect of over 25% in size
Outline: as §3

Measured: Potency

C=C1c2cccc(O)c2C(O)=C2C(=O)[C@]3(O)C(O)=C(C(N)=O)C(=O)[C@@H](N(C)C)[C@@H]3[C@@H](O)[C@H]12
not listed: [13] | [14] | [15] | [16]
inactive: all other assays above

Cc1ccc(-c2ncc(Cl)cc2-c2ccc(S(C)(=O)=O)cc2)cn1
not listed: [3]
inactive: all other assays above

CC(=O)OCC1=C(C(=O)O)N2C(=O)[C@@H](NC(=O)CSc3ccncc3)[C@H]2SC1
not listed: [4] | [5] | [14]
inactive: all other assays above

CCCN(CCc1cccs1)[C@H]1CCc2c(O)cccc2C1
not listed: [4] | [7] | [11] | [13] | [14] | [16]
inactive: all other assays above

O=C(NC1CCN(CCc2c[nH]c3ccccc23)CC1)c1ccccc1
not listed: [4] | [5] | [11] | [14]
inactive: all other assays above

CCCCNc1ccc(C(=O)OCCOCCOCCOCCOCCOCCOCCOCCOCCOC)cc1
inactive: [1] | [2] | [3] | [7] | [15] | [8] | [9] | [10] | [12]

FC(F)(F)C(F)(F)C(F)(F)C(F)(F)C(F)(F)C(F)(F)C(F)(F)C(F)(F)Br
not listed: [4] | [14]
inactive: all other assays above

COc1cc(N)c(Cl)cc1C(=O)NC1CCN(Cc2ccccc2)CC1
not listed: [4] | [11] | [13] | [15]
inactive: all other assays above

OCCOCCN1CCN(C2=Nc3ccccc3Sc3ccccc32)CC1
not listed: [3] | [11]
inactive: all other assays above

CC(=O)Oc1ccc(C)cc1
not listed: [4] | [11] | [14]
inactive: all other assays above

COc1cc(C)nc(-n2nc(C)cc2OC)n1
not listed: [5] | [11] | [13]
inactive: all other assays above

NC(=O)c1ccccc1O
not listed: [4] | [7] | [14]
inactive: all other assays above

CCN1CCN(C(=O)N[C@@H](C(=O)N[C@@H]2C(=O)N3C(C(=O)O)=C(CSc4nnnn4C)CS[C@H]23)c2ccc(O)cc2)C(=O)C1=O
not listed: [3] | [16]
inactive: all other assays above

CC(=O)O[C@]1(C(C)=O)CC[C@H]2[C@@H]3C=C(Cl)C4=CC(=O)CC[C@]4(C)[C@H]3CC[C@@]21C
not listed: [4] | [11] | [12] | [14] | [16]
inactive: all other assays above

C/C=C/C=N/NC(=O)c1ccncc1
not listed: [8] | [11] | [13]
inactive: all other assays above

COc1ccc(/C=N/NC(=O)c2ccncc2)cc1OC
not listed: [3] | [11]
inactive: all other assays above
